# Screening results: PubChem, National Center for Advancing Translational Sciences (NCATS)
# ClpP mod – qHTS Assay for Activators of ClpP. AID 651965, 2013. 1.9% of 340,000 active. ATP-dependent Clp protease proteolytic subunit (Bacillus subtilis (strain 168)), P80244. purified B. subtilis ClpP, FRET peptide cleavage, 20 min. Potency, µM (highest dose often 57.5 µM); active = well fitted falling curve with a large enough effect; inconclusive = small, poorly fitted or top-dose-only effect; inactive = no such curve, though single readings can be large or run the other way; also: the source files actives as falling curves though it sought activators and does not explain the sign; nearly all actives have a fitted effect of over 65% in size
# Target sequence (P80244 whole entry, looked up): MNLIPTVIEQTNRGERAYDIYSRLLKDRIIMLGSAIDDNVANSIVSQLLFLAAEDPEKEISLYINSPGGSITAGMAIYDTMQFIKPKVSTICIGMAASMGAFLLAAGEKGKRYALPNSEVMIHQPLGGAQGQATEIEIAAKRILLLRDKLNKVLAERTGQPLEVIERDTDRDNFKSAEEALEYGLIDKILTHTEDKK
#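 ClpP 10 microg/mL final, pH 8 Tris/KCl buffer with BSA, glycerol, Tween-20; compound pinned in; FRET-FV substrate; RT 20 min; Ex320/Em430; ΔFRET vs ADEP 5.8 microM, DMSO, no enzyme.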
# B2AR arrestin – agonists driving beta-arrestin recruitment to human beta2-adrenergic receptor; P07550; beta-arrestin recruitment to beta2AR, cell-based reporter; Potency, µM (top dose mostly 46.1 µM), actives largely listed as activators; 0.02% of 330,000 active; also: nearly all actives have a fitted effect of over 65% in size
# Mito fusion yeast – blocks mitochondrial division or promotes mitochondrial fusion | S. cerevisiae fusion-defective mutant growth rescue, CellTiterGlo 48 h | 0.23% of 320,000 active | Potency, µM (series often up to 46.1 µM), hits mostly activators; also: nearly all actives have a fitted effect of over 45% in size
#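 S. cerevisiae fusion-defective temperature-sensitive mutants (e.g. fzo1-1, mgm1-5) grown 48 h at 37C in YPEG (ethanol/glycerol non-fermentable) medium with 23 nl compound per well; growth rescue read as CellTiterGlo luminescence.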
# uPA generation – inhibitors of cell surface uPA generation; Potency, µM (highest dose often 38.3 µM), hits mostly inhibitors; 0.31% of 330,000 active; cell surface uPA generation assay, qHTS; AID 540303; active = well fitted inhibition curve with a large enough effect; inconclusive = small, poorly fitted or top-dose-only effect; inactive = no such curve, though single readings can be large or run the other way; tested in mouse RAW 264.7 cells; also: nearly all actives have a fitted effect of over 55% in size
# Giardia kill – kills Giardia lamblia; Giardia lamblia trophozoite viability; activity change, % at 7.66 µM, hits read low; 0.15% of 340,000 active; AID 540267; in the data active = activity change below about -80%; inconclusive = between about -30% and that limit;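 also: parasites exposed to compound for two days anaerobically before the ATP read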
#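 Trophozoite viability was measured as ATP-dependent luminescence, read 15-30 min after reagent addition. Before that, parasites at 100 cells/well were exposed to compounds for 48 h, anaerobically, at 37 deg C.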
# p53 reactivation – restores transcriptional activity of mutant p53. H1299 p53-A138V BP100-luciferase reporter, luminescence, 24 h. Potency, µM (doses to about 92.2 µM), actives largely listed as activators. 0.063% of 320,000 active; also: nearly all actives have a fitted effect of over 45% in size
#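 H1299 (p53-null), stable ts p53-A138V + BP100-Luc; 1000 cells/well, Opti-MEM/10% FBS; cpd 4 pt, 1:5; 24 h, 37 deg C, 5% CO2; detection reagent 10 min RT; luminescence.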
# Numbers stand for hits; n = inactive; u = inconclusive; x = not tested or not shown; ! = a repeat was not active. An excerpt weighted towards active compounds, which were near 2.1% of everything screened. Unless noted, calls follow the shape of the dose curve; as a rule, active = well fitted curve in the direction sought with a large enough effect; inconclusive = small, poorly fitted or top-dose-only effect, or another doubt; inactive = no such curve, though single readings can be large; an effect the other way counts as inactive or inconclusive.
SMILES,ClpP mod,B2AR arrestin,Mito fusion yeast,uPA generation,Giardia kill,p53 reactivation
O=C(CN1C(=O)C(c2ccc(F)cc2)=NC12CCCCCC2)Nc1ccccc1Cl,n,x,x,x,x,x
CCOC(=O)N1CCN(c2nc(-c3cccc(OC)c3)cc(C(F)(F)F)n2)CC1,28µM,n,n,n,n,n
Cc1ccc(C(=O)CC(Nc2ccc(F)cc2)c2ccccc2)cc1 (centres undefined),n,n,n,n,n,18µM
CCn1cc(C(=O)O)c(=O)c2cc(S(=O)(=O)N3CCCCCC3)ccc21,n,n,n,n,n,n
CCOC(=O)Cc1cc(-c2ccc(OC)cc2)nc2ccc3ccccc3c12,8.9µM,n,n,n,n,n
Cc1ccc(C)c(CN2C(=O)c3ccccc3S(=O)(=O)c3ccc(C(=O)N4CCCCC4)cc32)c1,n,x,x,x,x,x
Cc1ccc(CN=c2c([N+](=O)[O-])nn(-c3ccc4c(c3)OCCO4)n2O)cc1,n,n,n,n,-86.9,u
CCOC(=O)N1C(COCc2ccccc2)C=CCS1(=O)=O (centres undefined),x,x,x,x,n,x
Cc1cc(-c2ccccc2)[nH]c(=O)c1S(=O)(=O)c1ccc(Cl)cc1,u,n,n,n,n,n
CC(C)CN1CCN(Cc2cccn2-c2ccccn2)CC1CCO (centres undefined),n,n,n,n,n,n
COc1ccccc1N1CCN(CCNC(=O)Nc2cccc(C)c2C)CC1,32µM,n,n,n,n,n
COc1cc(CN2C[C@@H](CO)O[C@@H](n3cnc4c(Nc5ccccc5)ncnc43)C2)cc(OC)c1OC,n,x,x,x,x,x
C[C@@]12C(=O)OC(=O)[C@]1(C)C1CCC2O1,n,n,n,n,-94.1,n
O=C(c1cccc(S(=O)(=O)N2CCN(c3ccc(F)cc3)CC2)c1)N1CCCCCCC1,n,n,15.8µM,n,n,n
Cc1ccc2c(C)nc(N/C(N)=N/S(=O)(=O)c3ccccc3)nc2c1,28µM,n,n,n,n,n
COc1ccc(S(=O)(=O)NC(C)C)cc1C(=O)N1CCOCC1,28.2µM,n,n,n,n,n
Cc1ccc2c(c1)-c1onc(C(=O)N3CCN(c4ccc(Cl)cc4)CC3)c1CO2,n,x,x,x,x,x
COc1ccc(N2C(=O)C(Cl)=C(Nc3ccccc3O)C2=O)cc1,32µM,n,n,n,n,u
O=C(Nc1cccc2ccccc12)c1ccc([N+](=O)[O-])o1,n,n,n,u,-98,n
CCOC(=O)c1nnn(C(CC)C(=O)Nc2ccc(F)cc2)c1C(=O)OCC (centres undefined),n,x,x,x,x,x
O=c1cccc2n1Cc1cc3ccccc3nc1-2,n,n,n,7.9µM,n,u
CC(C)CCNC(=O)CN1C(=O)c2cccnc2Oc2ccccc21,n,x,x,x,x,x
COc1ccc2oc(C(=O)Nc3nc(C)cs3)c(C)c2c1,n,n,n,10µM,n,n
COc1cc(-c2nnc(-c3cc(OC)c(OC)c(OC)c3)o2)cc(OC)c1OC,25µM,n,n,n,n,n
Nc1c(C(=O)NCC2CCCO2)c2nc3ccccc3nc2n1/N=C/c1ccncc1 (centres undefined),n,x,x,n,n,x
SMILES,ClpP mod,B2AR arrestin,Mito fusion yeast,uPA generation,Giardia kill,p53 reactivation
CCC(c1nnnn1CCOC)N(Cc1cc2cc(C)c(C)cc2[nH]c1=O)CC1CCCO1 (centres undefined),u,n,n,n,n,n
CCCCN(C)C(=O)Cn1c(SCC(=O)Nc2ccc(C)c(C)c2)nc2ccccc21,n,x,x,x,x,x
Cc1ccccc1CN1C(=O)c2ccccc2Sc2ccc(C(=O)NC3CCCCC3)cc21,n,x,x,x,x,x
COc1ccc(OC)c(NC(=O)CSc2nccn2-c2cc(C)cc(C)c2)c1,n,x,x,x,x,x
CCOC(CCNC(=O)CCC(=O)Nc1ccc2nc(N3CCN(C)CC3)cc(C)c2c1)OCC,x,n,n,n,n,n
CC1=CC(C)(C)Nc2ccc(OC(=O)CN3C(=O)c4ccccc4C3=O)cc21,25µM,n,n,n,n,n
Cc1ccc(Nc2nc(-c3c(C)nc4ncccn34)cs2)cc1,n,n,n,n,n,n
COC(=O)c1cc(OC)c(OC)cc1NC(=O)CCC1CCCC1,32µM,n,n,n,n,n
COc1ccc(CCNC(=O)c2ccc(Cn3c(=O)c4ccccc4n(Cc4cccc(F)c4)c3=O)cc2)cc1OC,35µM,x,x,x,x,x
CC(=O)c1ccc(NC(=O)c2cc(C)nc3c2c(C)nn3-c2ccc(C)cc2)cc1,n,x,x,x,x,x
